Cycloheximide cs – counter-screen for Shiga toxin inhibitors: cycloheximide protein synthesis inhibition; cell reporter, cycloheximide protein synthesis inhibition counterscreen; max response, %; actives 12% (n = 300,000); AID 2314; in the data active = max response mostly above about 13%, no sharp cut-off; inactive = mostly below about 14%; also: read at 38.3 µM for the half of the compounds with a filed dose
NS1 inh – blocks influenza NS1 protein function; Potency, µM (doses to about 46.1 µM); actives 0.4% (n = 270,000); AID 2326; calls by dose curve; also: actives are rising curves; nearly all actives have a fitted effect of over 50% in size
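Growth recovery, yeast-based: influenza A NS1 expressed in S. cerevisiae causes slow growth, and suppressors are detected by OD600. The parent strain without NS1 is used as positive control.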
Shiga inhibitor – inhibitors of Shiga toxin in Vero cells. Vero cells, Shiga toxin protein synthesis inhibition reporter. inhibition, % at 38.7 µM. actives 9.2% (n = 290,000); in the data active = inhibition mostly above about 28%, no sharp cut-off; inactive = mostly below about 43%
AmpC inh no detg – AmpC beta-lactamase inhibition without detergent. AmpC nitrocefin hydrolysis, absorbance 480 nm, 0.0001% Triton. Potency, µM (top dose mostly 57.1 µM), usual class: inhibitors. actives 0.52% (n = 330,000); also: nearly all actives have a fitted effect of over 20% in size
Target sequence (P00811 whole entry, looked up): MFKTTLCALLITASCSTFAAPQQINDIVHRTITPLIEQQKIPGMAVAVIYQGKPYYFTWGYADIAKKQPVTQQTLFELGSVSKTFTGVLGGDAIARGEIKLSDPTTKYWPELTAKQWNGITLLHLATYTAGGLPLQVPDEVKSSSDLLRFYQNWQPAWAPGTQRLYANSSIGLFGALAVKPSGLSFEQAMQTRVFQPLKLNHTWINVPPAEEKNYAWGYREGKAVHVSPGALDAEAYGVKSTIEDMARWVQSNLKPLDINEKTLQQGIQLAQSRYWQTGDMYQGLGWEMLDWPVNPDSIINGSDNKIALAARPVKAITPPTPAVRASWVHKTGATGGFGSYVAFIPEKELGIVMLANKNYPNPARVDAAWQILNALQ
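AmpC (5.3 nM in the dispensed reagent) in 20 mM phosphate pH 7.0 with 0.01% (detergent screen) or 0.0001% Triton X-100 was preincubated with compounds for 15 min at room temperature. Nitrocefin was then added from an 800 uM solution, and hydrolysis was followed at 480 nm.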
AmpC inh detg – blocks E. coli AmpC beta-lactamase in detergent assay; AmpC hydrolysis of nitrocefin, absorbance 480 nm, 0.01% Triton; P00811; Potency, µM (titrated, usually from 114 µM), actives largely listed as inhibitors; actives 0.041% (n = 370,000); also: nearly all actives have a fitted effect of over 25% in size
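20 mM phosphate pH 7.0 + 0.01% (detergent screen) or 0.0001% Triton X-100; 5.3 nM AmpC reagent; cpd preinc 15 min RT; nitrocefin (800 uM stock) to start; A480 q20 s × 4 min; Activity was normalised to no-enzyme and no-compound control wells.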
Hits are given with their value; . = inactive; ? = inconclusive; / = not tested or not shown; + = active, no number. Shown is part of a subset that was picked to be rich in hits. Unless noted, calls follow the shape of the dose curve; as a rule, active = well fitted curve in the direction sought with a large enough effect; inconclusive = small, poorly fitted or top-dose-only effect, or another doubt; inactive = no such curve, though single readings can be large; an effect the other way counts as inactive or inconclusive.

SMILES	Cycloheximide cs	NS1 inh	Shiga inhibitor	AmpC inh no detg	AmpC inh detg
COC(=O)c1c(N(S(C)(=O)=O)S(C)(=O)=O)sc2c1CCN(c1ncc(C(F)(F)F)cc1Cl)C2	.	.	.	.	.
COc1ccc(-c2cn3nc(N4CCC(C(=O)NCc5cccc(Cl)c5)CC4)sc3n2)cc1	/	/	/	/	.
O=C(Nc1ccc([N+](=O)[O-])cc1Cl)c1cc(Cl)ccc1O	/	.	/	.	?
O=C(NCCc1cccnc1)C1CCC(=O)N(Cc2ccc(Cl)cc2)C1 (stereo not given)	.	.	.	.	.
Cc1ccccc1NC(=O)Cc1nc(CSc2nnc(-c3ccc4c(c3)OCO4)o2)cs1	.	.	.	.	?
Cc1cc(Cl)ccc1OCC(=O)Nc1ccccc1C(=O)N1CCOCC1	.	.	.	.	.
Cc1c(-c2nsc(NC(=O)c3cccs3)n2)nnn1-c1ccc(Br)cc1	/	/	/	/	.
C[C@@H](CSc1ccccc1)CN1CC[C@H](NC(=O)OCc2ccccc2)CCC1=O	.	.	.	.	.
CC(C)N(C(C)C)S(=O)(=O)c1ccc(Cl)nc1	.	/	.	.	.
Cc1ccc(CCNC(=O)c2cc3c(=O)oc4ccccc4c3s2)cc1	/	/	/	/	.
N#C/C(=C\c1ccccc1C(=O)O)c1nc2ccccc2[nH]1	17	.	49	.	.
Nc1nc(-c2cccnc2)nn1C(=O)c1ccc(Cl)cc1	.	/	.	.	.
c1ccc(C2COC(c3cccs3)=N2)cc1 (stereo not given)	23	.	.	.	.
N=c1oc2ccc(Br)cc2cc1C(=O)NCc1ccc(F)cc1	23	.	.	.	.
COc1ccccc1-c1nc(SCC(=O)NCc2ccc(C)cc2)c2c(=O)n(C)c(=O)n(C)c2n1	/	/	/	/	.
Cn1ccsc1=NC(=O)c1ccc(Cl)c([N+](=O)[O-])c1	16	.	53	.	.
CC(Cc1ccccn1)NC(=O)c1ccc(OC2CCN(CCc3ccccc3)CC2)cc1 (stereo not given)	29	.	47	.	.
COC(=O)c1c(C)sc(-c2c(-c3cccc(OC)c3)[nH]c3c2c(=O)[nH]c(=O)n3C)c1O	/	/	/	/	.
Cc1cccc(C(=O)N/N=C/c2ccccn2)c1	25	.	91	.	.
O=C(CSc1cn(CCNC(=O)c2cccs2)c2ccccc12)NC1CCCC1	.	.	.	28µM	?
Cc1ccc(Nc2nc3ccccc3s2)c(C)c1	47	.	94	.	.
CCOC(=O)/C=c1\s/c(=C\c2ccc(C)cc2)c(=O)n1CC(=O)NCc1ccco1	.	.	.	?	.
COc1cccc(C2=NOC(C(=O)N3CCc4ccccc4C3)C2)c1 (stereo not given)	12.5	.	26.2	.	?
C=CCC(CC=C)(CNC(=O)C(=O)Nc1ccc(C(=O)OCC)cc1)c1ccccc1	/	/	/	/	.
CC(C)(C)c1ccc(C(=O)n2cnc3ccccc32)cc1	30	.	64	.	.
SMILES	Cycloheximide cs	NS1 inh	Shiga inhibitor	AmpC inh no detg	AmpC inh detg
CC(C)CN=c1cc(-c2ccccc2)oc2ccc(Cl)cc12	35.5	.	.	.	?
COc1ccc2nc(NC(=O)C3=NN(c4ccccc4)C(=O)CC3)sc2c1	18	.	.	.	?
O=C(C1CC(c2ccc(Cl)c(Cl)c2)=NO1)N1CCC2(CC1)OCCO2 (stereo not given)	27.7	?	117.5	.	.
COc1ccc(NC(=O)c2sccc2C)c([N+](=O)[O-])c1	32.1	.	.	.	.
CC(=O)NCCC(=O)N1CCCC(CNC(=O)c2ccc(-c3ccccc3)cc2)C1 (stereo not given)	14.6	.	.	.	.
CCC[n+]1c2ccccc2cc2ccccc21	.	.	.	.	?
CCOc1ccc(-c2nc3ccc(-c4nc5ccc(N6CCN(C)CC6)cc5[nH]4)cc3[nH]2)cc1	.	/	.	/	/
Cn1cc(C=C2C(=O)Nc3cccnc32)c2ccccc21	30.3	/	32.4	/	/
O=C(Nc1ccc(F)cc1)c1nc(S(=O)(=O)Cc2ccccc2)ncc1Cl	.	.	.	.	.
CC(C)(C)C(=O)Nc1cccc(C(=O)OCc2cc(=O)n3nc(C4CC4)sc3n2)c1	/	/	/	/	.
O=C(O)c1c2c(c(O)c3c1CN(C1CCCCC1)CO3)OCN(C1CCCCC1)C2	/	.	/	/	/
CCC(C)/C(C)=N/NC(=O)CSc1nc2ccccc2[nH]1 (stereo not given)	.	.	66.6	.	.

High-throughput results from PubChem.
